PubChem BioAssay (Tox21)
Inconclusive results are not listed. Calls of active or inactive are those of the source. Unless noted, calls follow the shape of the dose curve; as a rule, active = well fitted curve in the direction sought with a large enough effect in the repeat runs; inconclusive = weak or mixed curves; inactive = no such curve, though single readings can be large; an effect the other way counts as inactive or inconclusive.

Columns and labels:
[1] = qHTS assay for small molecule agonists of the p53 signaling pathway (AID 651631; calls by dose curve; also: nearly all actives have a fitted effect of over 15% in size)
In short: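 Fluorescence intensity from cleaved LiveBLAzer B/G substrate (2 h, room temperature) served as the signal. Beforehand, HCT-116 reporter cells bearing p53 response elements were treated 16 h at 37 °C with DMSO-dissolved compounds.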

[2] = qHTS assay for small molecules that induce genotoxicity in human embryonic kidney cells expressing luciferase-tagged ATAD5 (AID 651632); also: nearly all actives have a fitted effect of over 15% in size
In short: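 Cells were seeded at 2,000 per well, dosed with compound, and incubated 16 hr at 37C in 5% CO2. Luciferase activity was then quantified after a 30 min room-temperature incubation with Amplite.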

[3] = qHTS assay for small molecule agonists of the p53 signaling pathway - cell viability (AID 651633; calls by dose curve;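 also: p53RE-bla HCT reporter cells with a stable beta-lactamase p53 reporter; series mostly up to about 83 µM; nearly all actives have a fitted effect of over 30% in size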)
In short: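 p53RE-bla cells were treated with compound for 16 hours at 37 C. Cytotoxicity was then measured as CellTiter-Glo luminescence after 30 min at room temperature.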

[4] = qHTS assay for small molecules that induce genotoxicity in human embryonic kidney cells expressing luciferase-tagged ATAD5 - cell viability (AID 651634; calls by dose curve; also: nearly all actives have a fitted effect of over 25% in size)
In short: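 Cells (HEK293T, luciferase-tagged ATAD5) are seeded at 2,000 per well, dosed with compound or DMSO vehicle, and incubated 15.5 hr at 37C and 5% CO2. CellTiter-Fluor is added for 30 min before fluorescence is measured.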

[5] = qHTS assay for small molecule disruptors of the mitochondrial membrane potential - cell viability (AID 720634; calls by dose curve;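 also: human HepG2 liver cancer cells; series mostly up to about 83 µM; nearly all actives have a fitted effect of over 20% in size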)
In short: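 Cytotoxicity was measured by ATP quantitation in HepG2 wells that had first been treated with compound for 1 hr and stained with m-MPI dye; CellTiter-Glo incubation was 30 min at room temperature.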

[6] = qHTS assay for small molecule disruptors of the mitochondrial membrane potential (AID 720635)
In short: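 HepG2 cells exposed to compound 1 hr at 37C, then Mito-MPS dye 30 min. Ratio read of aggregate (540/590 nm) versus monomer (490/535 nm) fluorescence.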

[7] = qHTS assay to test for compound auto fluorescence at 590 nm (red) in HepG2 cells (AID 720674)
In short: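 Seeding: 2,000 HepG2 cells/well, MEM/10% FBS, overnight 37 C. Dosing: compound vs DMSO. Incubation: 1 hr, 37 C, 5% CO2. Read: fluorescence 540 ex/590 em, Rose Bengal sodium as red reference.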

[8] = qHTS assay to test for compound auto fluorescence at 535 nm (green) in HepG2 cells (AID 720675)
[9] = qHTS assay to test for compound auto fluorescence at 460 nm (blue) in HEK293 cells (AID 720678)
In short: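 Intrinsic compound fluorescence is recorded in live HEK293 cultures after overnight incubation at 37C, 5% CO2, using excitation 405 nm and emission 460 nm. Values are referenced to triamterene.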

[10] = qHTS assay to test for compound auto fluorescence at 590 nm (red) in HEK293 cells (AID 720679)
In short: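 Red autofluorescence, HEK293 cells: 2,000 cells/well; attach 4-5 hr 37C; add 23 nL cpd or DMSO; incubate o/n 37C 5% CO2; read Ex540/Em590; Rose Bengal sodium reference.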

Measured: Potency

Cc1c(NC(C)C)c(=O)n(-c2ccccc2)n1C
inactive: all assays above

C[C@H]1C[C@@H](O)CC(C)(C)C1
inactive: all assays above

Nc1c2c(nc3ccccc13)CCCC2O (stereo not given)
inactive: all assays above

N=C(N)c1ccc(OCCCOc2ccc(C(=N)N)cc2)cc1
inactive: all assays above

O=C1NC(=O)[C@@]2(CCOc3ccc(F)cc32)N1
inactive: all assays above

O=[N+]([O-])c1ccc(F)cc1F
inactive: all assays above

O=S(O)CO
inactive: all assays above

NS(=O)(=O)c1ccc(C(=O)O)cc1
inactive: all assays above

CCOC(=O)C(=O)OCC
inactive: all assays above

CCCCCCCCCCCC
inactive: all assays above

CC(C)(O)C#CC(C)(C)O
inactive: all assays above

O=C(O)c1ccccc1OP(=O)(O)O
inactive: all assays above

NC(=O)Nc1ccccc1
inactive: all assays above

CCn1ccnc1CC1COc2ccccc2O1 (stereo not given)
inactive: all assays above

Cc1cc(O)cc2c1O[C@](C)(CCC[C@H](C)CCC[C@H](C)CCCC(C)C)CC2
inactive: all assays above

CCCCCSCCCCC
inactive: all assays above

C=CCS(=O)(=O)O
inactive: all assays above

NC(=O)c1cn(Cc2c(F)cccc2F)nn1
inactive: all assays above

C[N+](C)(C)CC(O)CC(=O)[O-] (stereo not given)
inactive: all assays above

COC(=O)c1cc(C(=O)OC)cc(S(=O)(=O)O)c1
inactive: all assays above

O=c1cc(CO)occ1O
inactive: all assays above

CN(C)CCCSc1ccccc1NC(=O)/C=C/c1ccccc1
inactive: all assays above

CC(=O)OCC(=O)[C@@]1(O)CCC2C3CCC4=CC(=O)CC[C@]4(C)C3[C@@H](O)C[C@@]21C (stereo not given in full)
inactive: all assays above

Oc1ccc(C2CNCCc3c2cc(O)c(O)c3Cl)cc1 (stereo not given)
inactive: all assays above
